From PubChem BioAssay AID1751 (National Center for Advancing Translational Sciences (NCATS), 2009) come the findings set out here.

“And” between values parts separate entries of the source, which are not always exact repeats. Equal entries are not always repeated. Records with an inconclusive call do not appear. The source made the active and inactive calls. Calls follow the shape of the dose curve; as a rule, active = well fitted activation curve with a large enough effect; inconclusive = small, poorly fitted or top-dose-only effect; inactive = no such curve, though single readings can be large or run the other way.

Sequence of Pyruvate kinase PKM (Homo sapiens) (P14618 whole entry, looked up, canonical isoform): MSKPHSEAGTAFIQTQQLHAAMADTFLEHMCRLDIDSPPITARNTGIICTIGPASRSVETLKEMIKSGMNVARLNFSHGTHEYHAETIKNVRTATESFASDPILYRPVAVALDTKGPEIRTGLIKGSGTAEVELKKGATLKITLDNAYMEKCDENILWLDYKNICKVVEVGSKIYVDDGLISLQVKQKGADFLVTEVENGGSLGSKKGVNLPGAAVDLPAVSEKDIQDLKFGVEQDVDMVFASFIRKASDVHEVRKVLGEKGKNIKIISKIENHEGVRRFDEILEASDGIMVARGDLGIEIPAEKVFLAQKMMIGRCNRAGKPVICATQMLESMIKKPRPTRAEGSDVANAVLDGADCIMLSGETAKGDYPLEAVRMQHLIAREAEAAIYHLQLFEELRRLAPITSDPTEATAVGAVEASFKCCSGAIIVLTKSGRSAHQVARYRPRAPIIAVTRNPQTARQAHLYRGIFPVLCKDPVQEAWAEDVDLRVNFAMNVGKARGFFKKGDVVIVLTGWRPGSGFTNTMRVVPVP

The assay has as its target Pyruvate kinase PKM (Homo sapiens) (UniProt P14618). Nature of the assay: Confirmation Concentration-Response Assay for Activators of Human Muscle isoform 2 Pyruvate Kinase. As to conditions: purified hPK-M2, Kinase-Glo ATP luminescence, 1 h; series mostly up to 57.5 µM. An excerpt: NIH Chemical Genomics Center [NCGC] Matthew G. Vander Heiden, M.D., Ph.D. [Harvard Medical School, 77 Avenue Louis Pasteur, Boston, MA 02115] MLPCN Grant: 1 R03 MH085679-01 NCGC Assay Overview: Human pyruvate kinase muscle 2 (hPK-M2) enzyme was supplied as a highly purified (>95% pure) preparation from Harvard Medical School and assayed for its ability to generate ATP from ADP using phosphoenolpyruvate (PEP) as a substrate. ATP generation was detected in a coupled reaction by luciferase-mediated luminescence, an ATP-dependent process. Pyruvate kinase substrates, PEP and ADP, were present in the assay at Km and approximately 10-fold below Km respectively. The enzyme was assayed at an intermediate level of activity to screen for both inhibitors and activators.
NCGC Assay Protocol Summary: Three uL of substrate mix (at r.t.) in assay buffer (50 mM Imidazole pH7.2, 50 mM KCl, 7 mM MgCl2, 0.01% Tween 20, 0.05% BSA) was dispensed into white solid bottom 1,536 well microtiter plates so that the final concentrations of substrates in the assay were 0.1 mM ADP and 0.5 mM PEP. 23 nL of compound were delivered by a pin tool and 1 uL of enzyme mix (final concentration of 0.1 nM) in assay buffer (4 degree Celsius) was added. Plates were incubated at room temperature for 1 hour. Two uL of detection mix (Kinase-Glo, Promega; at 4 degree Celsius protected from light) was added and luminescence read by a ViewLux (Perkin Elmer) at 1 second exposure/plate. Data were normalized to the uninhibited (column 3) and AC100 inhibition (no enzyme in column 2). To monitor activation, the first column contained a titration of the activator, NCGC00031955-03 (16-point 1:2 dilutions in duplicate starting at 57 uM) and the first 16 rows of column 4 contained 57 uM of NCGC00031955-03.
On the technique in general: Kinase-Glo measures the ATP left after a reaction by luminescence.
Regarding `Cc1cc2c(s1)c1cnn(Cc3cccc(F)c3F)c(=O)c1n2C`, the Potency is 113 nM (active).

`CC(C)c1cc2c(s1)c1cnn(Cc3ccccc3F)c(=O)c1n2C`: the Potency is 101 nM (active).

For the molecule `Cc1cc2c(s1)c1cnn(Cc3ccc(C)c(F)c3F)c(=O)c1n2C`, the Potency was 56.6 nM (active).

Regarding `Cn1c2cc(B(O)O)sc2c2cnn(Cc3ccccc3F)c(=O)c21`, the Potency was 6350 nM (active).

For the molecule `COC(=O)c1cc2c(s1)c1cnn(Cc3ccccc3F)c(=O)c1n2C`, the Potency is 39.1 nM (active).

For `Cc1cc2c(s1)c1cnn(Cc3cccc(Cn4ncc5c6sc(C)cc6n(C)c5c4=O)c3F)c(=O)c1n2C`, the Potency was 16000 nM (active).

Consider `O=S(=O)(NC1CCN(S(=O)(=O)c2c(F)cccc2F)CC1)c1ccc2c(c1)OCCO2`, for which the Potency is 3570 nM (active).

For `COc1ccc(Cn2ncc3c4sc(C)cc4n(C)c3c2=O)cc1F`, the Potency was 127 nM (active).

Take `Cc1cc2c(s1)c1cnn(Cc3cccc(F)c3)c(=O)c1n2C`: the Potency was 101 nM (active).

With `O=C(/C=C/c1cccc(Cl)c1)c1nc2ccccc2[nH]1`, the Potency result was “inactive”.

Take `Cc1ccc(NS(=O)(=O)c2ccc3c(c2)CCC(=O)N3)cc1C`: the Potency is 163 nM (active).

For the molecule `COc1ccc(S(=O)(=O)N2CCN(S(=O)(=O)c3ccc4c(c3)OCCO4)CC2)cc1`, the Potency was 80 nM (active).

For `Cc1cc2c(s1)c1cnn(Cc3ccccc3)c(=O)c1n2C`, the Potency is 45 nM (active).

Consider `C[C@H]1CN(S(=O)(=O)c2c(F)cccc2F)CCN1S(=O)(=O)c1ccc2c(c1)OCCO2`, for which the Potency is 3570 nM (active).

In the case of `O=C1CN(S(=O)(=O)c2c(F)cccc2F)CCN1S(=O)(=O)c1ccc2c(c1)OCCO2`, the Potency is 89.7 nM (active).

For `CCOC(=O)CSc1nc2cc(OC)ccc2cc1C#N`, the Potency result is “inactive”.

For `CC(=O)c1cc2c(s1)c1cnn(Cc3ccccc3F)c(=O)c1n2C`, the Potency is 7.1 nM (active).

Consider `Cc1cc2c(s1)c1cnn(Cc3c(F)cccc3F)c(=O)c1n2C`, for which the Potency was 25.3 nM (active).

On to `O=S(=O)(c1cccc(F)c1)N1CCN(S(=O)(=O)c2ccc3c(c2)OCCO3)CC1`, for which the Potency is 284 nM (active).

`COc1ccc2nc3sc(C(=O)NCc4cccs4)c(N)c3cc2c1`: the Potency entry is “inactive”.

For the molecule `Cc1cc2c(s1)c1cnn(Cc3ccc(S(C)(=O)=O)cc3)c(=O)c1n2C`, the Potency was 4500 nM (active).

As for `O=C(CN1C(=O)N/C(=C\c2cccn2-c2cccc(C(=O)O)c2)C1=O)Nc1ccccc1F`, the Potency entry is “inactive”.

In the case of `Cc1ccc(-c2nnc3ccc(SC(C)C(=O)O)nn23)cc1` (stereo not given), the Potency entry is “inactive”.

With `CCn1c2cc(C)sc2c2cnn(Cc3ccccc3F)c(=O)c21`, the Potency was 4010 nM (active).

For `Cn1c2ccsc2c2ncn(Cc3ccccc3F)c(=O)c21`, the Potency was 17900 nM (active).

For `COc1ccc2c(c1)CCc1c(C(=O)NC3CCCCC3)noc1-2`, the Potency entry was “inactive”.

Turning to `COc1cc(F)c(S(=O)(=O)N2CCN(S(=O)(=O)c3ccc4c(c3)OCCO4)CC2)c(F)c1`, the Potency is 17.9 nM (active).

On to `O=S(=O)(c1ccc2c(c1)OCCO2)N1CCN(S(=O)(=O)c2c(F)ccc(O)c2F)CC1`, for which the Potency is 31.8 nM (active).

Take `O=C1C(=C2SCCCS2)CC/C1=C\c1ccc(F)cc1`: the Potency result was “inactive”.

With `S=C1NC(c2ccccc2)N2C(=S)NC(c3ccccc3)N12` (stereo not given), the Potency entry was “inactive”.

Take `O=S(=O)(c1ccc2c(c1)OCCO2)N1CCN(S(=O)(=O)c2ccccn2)CC1`: the Potency was 505 nM (active).

Turning to `O=S(=O)(NCCCNS(=O)(=O)c1c(F)cccc1F)c1ccc2c(c1)OCCO2`, the Potency was 2840 nM (active).

Consider `Cn1c2cc(C#N)sc2c2cnn(Cc3ccccc3F)c(=O)c21`, for which the Potency is 11.3 µM (active) and 22.5 nM (active).

In the case of `CC(C)N1C(=S)SC(C)(C)C1NO` (stereo not given), the Potency result was “inactive”.

Consider `O=S(=O)(c1ccc2c(c1)OCCCO2)N1CCN(S(=O)(=O)c2c(F)cccc2F)CC1`, for which the Potency is 80 nM (active).

In the case of `O=S(=O)(c1ccc(F)cc1)N1CCN(S(=O)(=O)c2ccc3c(c2)OCCO3)CC1`, the Potency is 56.6 nM (active).

With `O=S(=O)(c1ccc2ccccc2c1)N1CCN(S(=O)(=O)c2c(F)cccc2F)CC1`, the Potency is 56.6 nM (active).

Consider `CC1(C)CCc2cc(S(=O)(=O)N3CCN(S(=O)(=O)c4c(F)cccc4F)CC3)ccc2O1`, for which the Potency is 71.3 nM (active).

Consider `Oc1ccc(-c2nnc(-c3ccc(O)cc3)nn2)cc1`, for which the Potency entry is “inactive”.

For the molecule `O=S(=O)(c1ccc2c(c1)OCCO2)N1CCCN(S(=O)(=O)c2c(F)cccc2F)CC1`, the Potency is 566 nM (active).
